PPC-1+TRAIL kill: compounds killing PPC-1 cancer cells with TRAIL present (potentiator screen, no TRAIL-free arm); 220,000 compounds, 0.41% hits; AID 1443; cell killing (% activity), % at 4 µM or 5 µM; PPC-1 cells + TRAIL, ATPLite viability luminescence;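 active = cell killing above 50% in the first pass at 4 µM, then a duplicate retest at 5 µM averaging 50% or more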;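 also: plate controls were cells with TRAIL plus DMSO for no effect and medium-only wells lacking cells for full effect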
SENP8 block-1: SENP8 protease inhibition | Q96LD8 | purified SENP8, Z-RLRGG-aminoluciferin cleavage, luminescence | inhibition, % at 10 µM | 330,000 compounds, 1.2% hits | AID 2540; in the data active = inhibition above about 50%
Target sequence (Q96LD8 whole entry, looked up): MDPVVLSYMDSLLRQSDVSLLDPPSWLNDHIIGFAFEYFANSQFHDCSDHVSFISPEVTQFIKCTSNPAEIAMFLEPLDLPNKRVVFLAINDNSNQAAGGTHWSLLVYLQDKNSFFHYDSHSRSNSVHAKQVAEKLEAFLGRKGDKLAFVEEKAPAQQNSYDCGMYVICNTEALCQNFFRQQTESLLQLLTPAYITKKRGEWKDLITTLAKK
C8 TRAIL sens: caspase-8 TRAIL sensitization; inhibition (viability loss, TRAIL sensitization), % at 10 µM; AID 624354; 360,000 compounds, 1% hits; NB7+C8 cells + TRAIL, ATPlite viability luminescence;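 active = compounds causing at least 50% loss of cell viability in the single-dose screen, relative to plate controls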
SENP7 block: blocks the human protease SENP7 | Q9BQF6 | recombinant SENP7, Z-RLRGG-aminoluciferin luminescence, 40 min | inhibition, % at 5 µM | 330,000 compounds, 1.5% hits | AID 434973;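 active = inhibition above about 50% at the single test dose, limit read from the data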;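 also: plate controls were DMSO with enzyme for no effect and no enzyme buffer wells for full effect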
Target sequence (Q9BQF6 706-1050 limits assumed): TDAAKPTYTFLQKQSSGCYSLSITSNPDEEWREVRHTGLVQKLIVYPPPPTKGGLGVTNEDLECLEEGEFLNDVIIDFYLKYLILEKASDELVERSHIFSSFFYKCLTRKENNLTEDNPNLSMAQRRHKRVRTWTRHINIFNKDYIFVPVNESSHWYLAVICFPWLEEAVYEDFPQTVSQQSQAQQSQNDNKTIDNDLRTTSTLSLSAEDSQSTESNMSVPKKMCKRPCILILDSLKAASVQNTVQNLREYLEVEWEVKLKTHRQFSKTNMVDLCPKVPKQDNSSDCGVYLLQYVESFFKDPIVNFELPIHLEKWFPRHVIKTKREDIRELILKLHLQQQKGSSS
SENP6 block: blocks the human protease SENP6. Q9GZR1. Recombinant SENP6 catalytic domain, aminoluciferin luminescence. inhibition, % at 10 µM. 330,000 compounds, 1.8% hits. AID 2599;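 active = inhibition above about 50% at the single tested dose, limit read from the data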;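 also: plate controls were DMSO wells with enzyme for no effect and DMSO wells lacking enzyme for full effect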
SENP8 block-2: blocks human SENP8 cleavage of Nedd8 substrate. Q96LD8. inhibition, % at 20 µM. 360,000 compounds, 0.64% hits. recombinant SENP8, Nedd8 substrate fluorescence; in the data active = inhibition mostly above about 40%, no sharp cut-off; inactive = mostly below about 27%
PPC-1 tox: kills PPC-1 cells; shares compounds with PPC-1+TRAIL kill; PPC-1 viability, ATPlite luminescence, overnight; cytotoxicity, % at 5 µM; 1,200 compounds, 50% hits;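 active = reconfirmed compounds whose average cytotoxicity reaches 50% or more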;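 also: 0% = DMSO-treated cells and 100% = wells holding medium but no cells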
SENP8 conf: confirmation of human SENP8 protease inhibitors | shares compounds with SENP7 block | AID 488912 | 6,200 compounds, 40% hits | Recombinant SENP8, Z-RLRGG-aminoluciferin luminescence, 60 min | inhibition, % at 12.5 µM;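 active = mean inhibition across replicates above about 50%, limit read from the data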
SENP6 confirm: human SENP6 inhibition, confirmed; shares compounds with SENP7 block; 6,200 compounds, 58% hits; recombinant SENP6, Z-RLRGG-aminoluciferin luminescence; inhibition, % at 12.5 µM
SENP7 conf: confirmation of human SENP7 protease inhibitors; shares compounds with SENP7 block; inhibition, % at 12.5 µM; recombinant SENP7, Z-RLRGG-aminoluciferin luminescence, 40 min; 6,200 compounds, 69% hits
Casp3 SENP sel: inhibits human caspase-3 in SENP selectivity test. shares compounds with SENP7 block. purified caspase-3, Z-DEVD-aminoluciferin luminescence, 60 min. inhibition, % at 12.5 µM. 6,200 compounds, 60% hits. AID 488918;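 active = mean inhibition above about 50%, limit read from the data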;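 also: plate controls were enzyme with DMSO for no effect and wells without caspase-3 for full effect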
SENP luc ctr: counter-screen for SENP inhibitors: luminescence interference. shares compounds with SENP7 block. Pre-incubated SENP8/Z-RLRGG-aminoluciferin, luciferase luminescence interference. inhibition, % at 12.5 µM. 6,200 compounds, 39% hits. AID 488919;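 active = mean inhibition above about 50% when retested at one dose, limit read from the data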;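 also: plate controls were DMSO wells with completed reaction for no effect and substrate without enzyme for full effect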
Starred values were filed as active, the others as inactive. Only some compounds are listed: those with a hit (about 3% of all), similar ones and a draw of the others.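 The calls were made as follows, unless noted: active = mean inhibition above about 50% in the one-dose retest (limit read from the data); inactive = the rest.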

For CC(=O)OC[C@]12CCC(C)=C[C@H]1O[C@@H]1[C@H](O)[C@@H](OC(C)=O)[C@@]2(C)[C@]12CO2 the results were PPC-1+TRAIL kill 64.7*, SENP8 block-1 -3.8, C8 TRAIL sens 89.4*, SENP7 block -0.6, SENP6 block 10.5, SENP8 block-2 34.9 and PPC-1 tox 63.4*.
COc1cccc2cc(-c3cc(=O)oc4ccc(OC(=O)N(C)C)cc34)oc12 was read as SENP8 block-1 -2.9, C8 TRAIL sens 8.9, SENP7 block 4.2, SENP6 block -20.1 and SENP8 block-2 -145.1.
CNC(=O)Oc1cccc(-c2cn3cc(Cl)ccc3n2)c1 was read as PPC-1+TRAIL kill 85.5*, SENP8 block-1 83.2*, C8 TRAIL sens 79.7*, SENP7 block 83.2*, SENP6 block 85.3*, SENP8 block-2 -271.6, SENP8 conf 92.4*, SENP6 confirm 94.7*, SENP7 conf 101.7*, Casp3 SENP sel 94.8* and SENP luc ctr 92.0*.
For Cc1cc(OCCN2CC2)c2ccccc2n1 the results were PPC-1+TRAIL kill 28.9, SENP8 block-1 -5.9, SENP7 block -1.3 and SENP6 block -8.8.
O=C(CCC(=O)N1C[C@H]2C[C@@H](C1)c1cccc(=O)n1C2)NCc1ccc(F)cc1 was read as SENP8 block-1 9.0, C8 TRAIL sens -11.8, SENP7 block -0.5, SENP6 block -21.3 and SENP8 block-2 1.0.
C[C@]12CCC3C(CC[C@H]4C[C@@H](O)CC[C@]34C)C1CCC2=O (stereo partly drawn) was read as SENP8 block-1 3.6, C8 TRAIL sens -7.6, SENP7 block -1.7, SENP6 block 6.7 and SENP8 block-2 5.6.
`COc1ccc(-n2nc(C(=O)NCC(=O)N3CCC4(CC3)OCCO4)c3ccccc3c2=O)cc1Cl` gave SENP8 block-1 3.2, C8 TRAIL sens 45.8, SENP7 block 0.3, SENP6 block -4.3 and SENP8 block-2 -304.8.
`C[C@@H]1O[C@@H](O[C@H]2C[C@@H](O)[C@]3(CO)[C@H]4[C@H](O)C[C@]5(C)[C@@H](C6COC(=O)C6)CC[C@]5(O)[C@@H]4CC[C@]3(O)C2)[C@H](O)[C@H](O)[C@H]1O` (stereo partly drawn) gave PPC-1+TRAIL kill 61.2*, SENP8 block-1 6.6, C8 TRAIL sens 38.9, SENP7 block 2.2, SENP6 block 9.4, SENP8 block-2 6.2 and PPC-1 tox 62.8*.
COc1ccc(-c2cc(=Nc3ccccc3)c3cc(C)ccc3o2)cc1 was read as PPC-1+TRAIL kill 13.5, SENP8 block-1 22.4, C8 TRAIL sens 2.9, SENP7 block 68.4*, SENP6 block 68.5*, SENP8 block-2 -339.6, SENP8 conf 11.6, SENP6 confirm 7.2, SENP7 conf 0.5, Casp3 SENP sel 6.9 and SENP luc ctr 12.7.
`CC(C)CCn1c(N)c(C(=O)NCc2cccs2)c2nc3ccccc3nc21` gave PPC-1+TRAIL kill 11.2, SENP8 block-1 87.5*, C8 TRAIL sens 5.3, SENP7 block 50.6*, SENP6 block 80.0*, SENP8 block-2 -279.1, SENP8 conf -3.6, SENP6 confirm 4.2, SENP7 conf 8.9, Casp3 SENP sel 2.9 and SENP luc ctr 1.9.
`CCCCCn1c(NC(=O)c2ccco2)c(C(=O)OCC)c2nc3ccccc3nc21` gave PPC-1+TRAIL kill 20.0, SENP8 block-1 79.6*, C8 TRAIL sens 18.5, SENP7 block 34.7, SENP6 block 79.2*, SENP8 block-2 -360.6, SENP8 conf -0.4, SENP6 confirm 5.6, SENP7 conf 1.7, Casp3 SENP sel -2.8 and SENP luc ctr -6.0.
`CC1COC2N=C(N[N+](=O)[O-])NC2O1` (stereo not drawn) gave PPC-1+TRAIL kill 10.3, SENP8 block-1 -11.7, C8 TRAIL sens -3.2, SENP7 block -6.5, SENP6 block -7.3 and SENP8 block-2 10.8.
CCN1/C(=C\C=C\C2=[N+](CC)c3ccccc3C2(C)C)C(C)(C)c2ccccc21 was read as PPC-1+TRAIL kill 55.2*, SENP8 block-1 24.6, C8 TRAIL sens 76.8*, SENP7 block 16.6, SENP6 block 6.7, SENP8 block-2 18.4 and PPC-1 tox 60.5*.
`CN1CCN(c2c(F)cc([N+](=O)[O-])c(N)c2Br)CC1` gave PPC-1+TRAIL kill 21.3, SENP8 block-1 -3.2, C8 TRAIL sens 1.6, SENP7 block -3.6, SENP6 block -8.3 and SENP8 block-2 24.8.
For Nc1c(C(=O)NCCCc2ccccc2)c2nc3ccccc3nc2n1Cc1cccs1 the results were PPC-1+TRAIL kill 46.3, SENP8 block-1 45.5, C8 TRAIL sens 1.2, SENP7 block 34.9, SENP6 block 60.3*, SENP8 block-2 -284.6, SENP8 conf -18.4, SENP6 confirm 11.3, SENP7 conf -0.1, Casp3 SENP sel -5.1 and SENP luc ctr -5.7.
`Nc1c(C(=O)NCc2ccco2)c2nc3ccccc3nc2n1Cc1ccc(F)cc1` gave PPC-1+TRAIL kill 11.7, SENP8 block-1 74.7*, C8 TRAIL sens -10.5, SENP7 block 54.1*, SENP6 block 88.6*, SENP8 block-2 -484.1, SENP8 conf 1.4, SENP6 confirm -4.5, SENP7 conf -5.1, Casp3 SENP sel -3.2 and SENP luc ctr -13.3.
CCOC(=O)c1c(C=O)c2ccccc2n1Cc1ccccc1F was read as SENP8 block-1 -7.5, C8 TRAIL sens 5.1, SENP7 block -1.3, SENP6 block 8.3 and SENP8 block-2 10.7.
`Cn1ccnc1P(=S)(c1nccn1C)N1CCOCC1` gave PPC-1+TRAIL kill 7.6, SENP8 block-1 -4.1, C8 TRAIL sens 0.1, SENP7 block 3.4, SENP6 block -13.2, SENP8 block-2 18.3 and PPC-1 tox -8.6.

Screens (PubChem)
